Rows were chosen to be rich in hits. Some 8% of all compounds tested hit in one or more screens of this group.
HCMV inh – qHTS Assay for inhibitors of the human cytomegalovirus (HCMV) | HFF cells, HCMV-luciferase reporter, 72 h; hits give low values | activity change, negative = inhibition, % at 57.5 µM | 410,000 tested, 4.5% active; in the data active = activity change below about -60%; inconclusive = no clear call, values can overlap the other calls; inactive = above about -39%; note: % is set by controls: 0 for no effect and ±100 for the full control effect
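Human foreskin fibroblasts infected with luciferase-reporter HCMV at MOI 1 PFU/cell, compounds at two doses. Luciferase measured 72 h post infection; normalized to buffer-only basal and Salinomycin (10uM) controls.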
SARS PLP yeast – qHTS of Yeast-based Assay for SARS-CoV PLP; S. cerevisiae expressing SARS-CoV PLpro, growth rescue; Potency, µM (highest dose often 32.9 µM), without a hit: at the top dose activity, positive = growth rescue, hits mostly activators; 330,000 tested, 0.19% active; AID 485353, 2010; calls by dose curve; note: potency is the fitted concentration of half-maximal effect; 0% is about no effect; nearly all actives have a fitted effect of over 55% in size
FMDV inh – High Throughput Screening for Foot and Mouth Disease Virus Antivirals. FMDV antiviral cell-based qHTS. Potency, µM (titrated, usually from 57.9 µM), inactives show at the highest dose activity change, negative = inhibition, usual class: inhibitors. 410,000 tested, 1.2% active. AID 1159524, 2015; calls by dose curve; tested in HEK293T cells; note: read-out not given here; potency is the fitted concentration of half-maximal effect; % is set by controls: 0 for no effect and ±100 for the full control effect; nearly all actives have a fitted effect of over 45% in size
HCV inh – qHTS Assay for Inhibitors of Hepatitis C Virus (HCV); Huh7.5.1 HCVcc-Cre infection, luciferase reporter, 44 h; Potency, µM (titrated, usually from 41.8 µM), without a hit: at the top dose activity change, negative = inhibition, usual class: inhibitors; 340,000 tested, 3.4% active; AID 651820, 2012; active = well fitted inhibition curve with a large enough effect; inconclusive = small, poorly fitted or top-dose-only effect, or another doubt; inactive = no such curve, though single readings can be large or run the other way; note: potency is the fitted concentration of half-maximal effect; % is set by controls: 0 for no effect and ±100 for the full control effect
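HCVcc-Cre virus at an moi near 0.5 was added right after compound to cells cultured 4 h from seeding (1,000 cells/well). Luciferase activity was determined 44 h later, 15 min after substrate addition at RT.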
MARV entry inh – qHTS for inhibitors of binding or entry into cells for Marburg Virus; Marburg virus pseudotyped entry inhibition, cell reporter; Potency, µM (series often up to 37.8 µM), for the others: top-dose activity change, negative = inhibition, actives largely listed as inhibitors; 300,000 tested, 1.8% active; AID 540276, 2011; calls by dose curve; tested in HEK293 cells; note: potency is the fitted concentration of half-maximal effect; % is set by controls: 0 for no effect and ±100 for the full control effect
Lassa entry inh – qHTS for Inhibitors of binding or entry into cells for Lassa Virus | Lassa virus pseudotype entry inhibition, cell reporter | Potency, µM (top dose mostly 37.9 µM), for the others: at the top dose activity change, negative = inhibition, usual class: inhibitors | 300,000 tested, 1.2% active | AID 540256, 2011; calls by dose curve; tested in HEK293 cells; note: potency is the fitted concentration of half-maximal effect; % is set by controls: 0 for no effect and ±100 for the full control effect; nearly all actives have a fitted effect of over 50% in size
The depositor's hits bear a star; ? = inconclusive; nt = no result shown; [ ] = remark or other dose.

SMILES	HCMV inh	SARS PLP yeast	FMDV inh	HCV inh	MARV entry inh	Lassa entry inh
CCN1C(=O)[C@@H]2[C@H]3[C@H](O)[C@H](O)CC(=NO[C@@H](C)c4cn([C@H](CO)Cc5ccccc5)nn4)[C@@H]3CC[C@H]2C1=O	nt	nt	nt	nt	-3%[14.2 µM]	?
O=C1[C@@H]2Cc3c([nH]c4ccccc34)C(c3ccccc3)N2C(=O)CN1C1CCN(Cc2ccccc2)CC1 (stereo not given in full)	-76*	-2%	-2%	-19%	?	?
CC(=O)Nc1ccc(/C=C(\C#N)C(N)=O)cc1	-7	-1%	15%	6%	?	-10%
O=C(Nc1ccc(Oc2ncccn2)cc1)c1ccco1	48	-2%	14%	7%	9%	8%
CCc1ccc(NC(=O)Nc2ccon2)cc1	102	-2%	76%	4%	nt	nt
CCOC(=O)CCc1ccc(NC(=O)/C=C/c2ccc([N+](=O)[O-])o2)cc1	-15	nt	25µM*	?	?	7.1µM*
Cc1nn(S(=O)(=O)c2ccc(Cl)cc2)c(C)c1Sc1ccc([N+](=O)[O-])cc1	-78*	-11%	?	?	?	?
CC(C)Nc1nc(NC(C)C)nc(N(C)N)n1	14	-11%	-8%	5.6µM*	-26%	?
CN(C)CC(C(=O)c1ccccc1)c1ccccc1 (stereo not given)	?	-17%	18µM*	?	6.3µM*	8.9µM*
Cc1cccc(OCCCSc2nc(-c3ccc(C(C)(C)C)cc3)nc3cc(=O)[nH]n23)c1C	?	nt	-8%	nt	nt	29%[46.1 µM]
N=c1c(C(=O)NCc2ccc(F)cc2)cc2c(=O)n3ccccc3nc2n1Cc1ccco1	32	-21%	?	1µM*	?	1%
COc1ccccc1NC(=O)c1c([N+](=O)[O-])c(C(C)(C)C)nn1C	-68*	-1%	-24%	5%	-11%[46.1 µM]	-19%
OCCCNc1ncnc2[nH]ncc12	-3	nt	-12%	-1%	22%[46.1 µM]	-11%[46.1 µM]
S=C1NC[C@H](Cc2cccc3ccccc23)N1CC1CCCCC1	-24	-1%	0%	2.8µM*	nt	nt
C=C1[C@@H](C)CN[C@@H]1CCO	-1	nt	nt	nt	nt	nt
CN(Cc1ccco1)C(=O)Cn1c(=O)oc2cc(S(=O)(=O)NCc3ccccc3)ccc21	65	4%	14%	-4%	-1%	-2%
COc1ccc(-n2ccc(-c3sc(NCc4cc(OC)c5c(c4)OCO5)nc3C)n2)cc1	nt	nt	-24%	nt	nt	nt
O=C(CN1CCOCC1)Nc1nc(-c2ccc(Cl)cc2)cs1	-26	0%	?	22µM*	?	7.1µM*
COc1cc(Cl)ccc1OCc1cc(C(=O)N(C)Cc2cccc3cnccc23)no1	?	-12%	?	8.9µM*	?	?
O=C(NCCCO)c1cc2c([nH]c3ccccc32)c(-c2ccccc2)n1	-28	0%	-29%	10µM*	?	0%[46.1 µM]
NS(=O)(=O)c1ccc(CCNc2ncnc3c2c(-c2ccccc2)cn3-c2ccc(F)cc2)cc1	-12	-4%	16µM*	11µM*	?	?
c1ccc(CNc2c3ccccc3nc3ccccc23)cc1	-100*	-2%	-19%	?	nt	nt
CCOC(=O)N1CCC(NC(=O)c2cc(COc3ccccc3SC)on2)CC1	-39	4%	0%	16µM*	-20%	-28%
COCCn1nnnc1C(c1ccccn1)N1CCN(c2cccc(C)c2C)CC1 (stereo not given)	-6	0%	?	1%	-25%	-28%
COc1ccc2c3c(n(C)c2c1)[C@@H](CO)N(S(=O)(=O)c1ccccc1)CC31CCN(C)CC1	81	nt	nt	nt	nt	nt
SMILES	HCMV inh	SARS PLP yeast	FMDV inh	HCV inh	MARV entry inh	Lassa entry inh
CSc1ccccc1OCc1cc(C(=O)N2CCc3c(Cl)cccc3C2)no1	?	-3%	-24%	13µM*	?	-30%[46.1 µM]
CCCN1C(=O)c2ccccc2NC1c1cc(OC)c(OC)c(OC)c1 (stereo not given)	23	6%	-6%	15%	-13%	-21%
CCN1C(=O)c2ccccc2Sc2ccc(NC(=O)Nc3ccc(C(C)=O)cc3)cc21	-26	nt	-14%	nt	-25%[46.1 µM]	18%[46.1 µM]
CCC1CN(CCNC(=O)c2cccc3nccnc23)Cc2cc(OC)ccc2O1 (stereo not given)	nt	nt	-11%	nt	nt	nt
COC(=O)[C@@H]1CCCN1Cc1ccc2c(c1)CN(Cc1ccc3c(c1)OCCO3)CCO2	nt	nt	-12%	nt	nt	nt
COc1ccc(C(=O)C2CCCN(Cc3cccn3-c3nccs3)C2)cc1F (stereo not given)	-64*	6%	-6%	-25%	?	?
CCOc1ccc(/C=C2\SC(=S)N(CCCC(=O)NCCCN3CCOCC3)C2=O)cc1	-95*	1%	11µM*	-16%	?	?
COc1ccc(CNc2nc3c(c(=O)n(Cc4ccc(Cl)cc4)c(=O)n3C)n2C)cc1	?	4%	13µM*	?	?	?
Cc1ccccc1NC(=O)COC(=O)c1ccc(CSc2ccc(Cl)cc2)cc1	55	-16%	23%	20%	-1%	?
COc1ccccc1N1CCN(CCCCN2C(=O)c3ccccc3C2=O)CC1	-102*	nt	-15%	?	?	?
O=C(Oc1c(-c2ccccc2)oc2ccccc2c1=O)c1ccccc1	-82*	0%	21%	-30%	-22%	?
C[C@@H]1CN([C@@H](C)CO)C(=O)c2cccc(NC(=O)C3CCCCC3)c2O[C@@H]1CN(C)C(=O)NC1CCCCC1	-16	1%	-19%	1%	nt	nt
O=c1oc2cc(O)ccc2cc1-c1ccc2c(c1)OCCO2	nt	nt	-6%	nt	nt	nt
COc1ccc(C(=O)O)cc1S(=O)(=O)N1CCCc2ccccc21	54	1%	3%	15%	nt	nt
COc1ccc(OC)c(-c2csc(NC(=O)CSc3ccc(Br)cc3)n2)c1	-15	23%	0%	?	-38%	7.9µM*
Nc1c(N(Cc2ccco2)C(=O)c2ccc(Br)cc2)c(=O)[nH]c(=O)n1Cc1ccccc1	85	-5%	14%	?	nt	nt
Cc1ccc(-c2cn3c(n2)sc2cc(C(=O)NC4CCCc5ccccc54)ccc23)cc1 (stereo not given)	nt	nt	45%	nt	nt	7%[46.1 µM]
CC(=O)Nc1ccc(C(=O)Nc2nc(-c3ccccn3)cs2)cc1	-9	1%	-15%	-11%	nt	nt
O=C(Cn1ccn(-c2ccc(F)cc2)c(=O)c1=O)NCCc1ccccc1	?	nt	-6%	nt	nt	7%[46.1 µM]
